From PubChem BioAssay
An excerpt weighted towards active compounds, which were near 7.3% of everything screened.
NPC1 promoter act = activators of NPC1 promoter; Huh7 NPC1 promoter luciferase reporter, 24 h; Potency, µM (highest dose often 9.22 µM), for the others: at the top dose activation, hits mostly activators; 320,000 tested, 2.4% active; AID 485313; further: % of control where 0% means no effect; nearly all actives have a fitted effect of over 60% in size
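Stably transfected Huh7 (NPC1 promoter→luciferase), 1500 cells/well in Opti-MEM + 10% FBS, 2 h settle, then compound 24 h at 37 °C. Luminescence after 10 min with Amplite reagent.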
SMN2 splice enh = increases expression of the SMN2 splice variant. HEK293 SMN2-luciferase splicing reporter, luminescence, 30-36 h. Potency, µM (series often up to 46.1 µM), for the others: at the top dose activity change, positive = activation, most hits filed as activators. 210,000 tested, 2.8% active; further: % of control where 0% means no effect; nearly all actives have a fitted effect of over 55% in size
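HEK293 cells carry an SMN2 minigene-luciferase reporter in which exon 7 inclusion puts luciferase in frame. Cells were seeded at 2000 cells/well, attached for 10-12 hours, then exposed to compounds for 30-36 hours at 37C before ONE-Glo luminescence.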
Rab9 promoter act = Rab9 promoter activation; Potency, µM (top dose mostly 9.22 µM), inactives show at the top dose activation, negative = inhibition, usual class: activators; 320,000 tested, 2.8% active; AID 485297; Huh7 Rab9 promoter-luciferase reporter, luminescence, 24 h; further: % of control where 0% means no effect; nearly all actives have a fitted effect of over 60% in size
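Cells were plated at 1500 per well in reduced-serum medium with 10% FBS and left 2 h. Compound in DMSO was then added for 24 h at 37 °C. Reporter signal was read by luminescence after 10 min with luciferase detection reagent.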
FLuc modulator = counter-screen for miR-21 project: firefly luciferase inhibitors or activators; P08659; AID 588342; purified FLuc, Km substrates, luminescence inhibition; 360,000 tested, 6.9% active; Potency, µM (highest dose often 57.5 µM), for the others: at the highest dose activity change, negative = inhibition, hits mostly inhibitors;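 further: plate controls were vehicle for no effect and reference inhibitor for full effect; nearly all actives have a fitted effect of over 55% in size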
Target sequence (P08659 whole entry, looked up): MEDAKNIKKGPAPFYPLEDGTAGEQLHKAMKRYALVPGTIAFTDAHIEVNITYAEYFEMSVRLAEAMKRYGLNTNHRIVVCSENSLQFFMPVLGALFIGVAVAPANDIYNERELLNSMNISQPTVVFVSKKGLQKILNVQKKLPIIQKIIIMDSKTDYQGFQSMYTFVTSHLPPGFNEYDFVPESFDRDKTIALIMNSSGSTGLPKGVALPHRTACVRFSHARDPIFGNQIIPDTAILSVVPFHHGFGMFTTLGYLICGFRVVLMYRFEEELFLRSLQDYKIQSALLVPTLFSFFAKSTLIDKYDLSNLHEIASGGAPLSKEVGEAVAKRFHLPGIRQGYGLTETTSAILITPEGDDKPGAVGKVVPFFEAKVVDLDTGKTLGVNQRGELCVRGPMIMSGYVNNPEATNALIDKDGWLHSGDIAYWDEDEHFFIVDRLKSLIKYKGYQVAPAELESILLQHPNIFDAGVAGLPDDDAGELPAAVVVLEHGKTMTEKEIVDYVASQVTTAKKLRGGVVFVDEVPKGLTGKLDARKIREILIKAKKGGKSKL
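Purified P. pyralis luciferase (10nM final) with 10uM D-luciferin and 10uM ATP (Km levels) in 50mM Tris acetate pH 7.5, 10mM Mg acetate, 0.01% Tween-20, 0.05% BSA; qHTS 6-point titration, ~60 µM downward; luminescence read.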
Luc counter = Kinase-Glo luciferase inhibition (counter-screen); Q27757; Kinase-Glo luciferase, ATP luminescence, 8 min; Potency, µM (titrated, usually from 38.3 µM), for the others: at the top dose activity change, negative = inhibition, hits mostly inhibitors; 200,000 tested, 0.28% active; AID 1379; further: on the % scale 0 is the no-effect control and ±100 the full control effect; nearly all actives have a fitted effect of over 60% in size
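Recombinant Kinase-Glo luciferase, 10 uM ATP (linear range), luciferin; imidazole pH 7.2 / KCl / MgCl2 / Tween / BSA buffer; 8 min RT; luminescence.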
* hit, by the source's call; ? = inconclusive; · = not tested or not shown; ! = not confirmed by another sample; [ ] = remark or other dose. The call rests on the fitted dose curve; in most records, active means well fitted curve in the direction sought with a large enough effect; inconclusive means small, poorly fitted or top-dose-only effect, or another doubt; inactive means no such curve, though single readings can be large; an effect the other way counts as inactive or inconclusive. Potency means the concentration at half of the fitted maximal effect.

SMILES	NPC1 promoter act	SMN2 splice enh	Rab9 promoter act	FLuc modulator	Luc counter
CCn1c(C)cc(/C=C2\NC(=O)N(CC(=O)Nc3ccc(F)cc3)C2=O)c1C	6.8%	15.3%	-6.5%	-4.2%	-8.3%
Cc1cnc(NC(=O)c2ccc(OCC3CCCO3)cc2)s1 (configuration not stated)	0.501µM*	2.24µM*	0.126µM*	0.757µM*	-5.0%
COCCNC(=O)Cc1c(C)c2c(cc(C)c3c(C)coc32)oc1=O	0.6%	·	-9.8%	?	·
CC(CNC(=O)c1csc2c1CCCCC2)c1ccccc1 (configuration not stated)	·	11.2µM*	·	15.1µM*	·
CC(C)(C)C(=O)Nc1nnc(SCC(=O)NC2CC2)s1	-7.0%	·	10.1%	-0.3%	·
Cc1ccc(C(=O)Nc2ccc(S(=O)(=O)Nc3cnc4ccccc4n3)cc2)cc1	0.1%	·	5.1%	26.9µM*	·
O=C(Nc1nc2ccccc2s1)c1ccccc1[N+](=O)[O-]	?	·	?	16.9µM*	·
Cc1cccc(N2CCN(c3cc(C)nc4nnnn34)CC2C)c1 (configuration not stated)	-1.9%	-29.4%	-3.7%	15.0%	-3.1%
Cc1cc(Nc2ccccc2)nc2cc(O)ccc12	-2.6%	-5.7%	-6.5%	16.9µM*	-0.5%
NNc1nc2c(-c3ccc(Cl)cc3)nnn2c2ccccc12	3.98µM*	12.6µM*	2.51µM*	?	-9.8%
COc1ccccc1C(=O)Nc1ccc(NC(=O)C2CCCCC2)nc1	-2.7%	·	7.2%	?	·
Cc1nc(NC(=O)c2ccco2)sc1-c1csc(Nc2ccc(Cl)cc2)n1	-1.6%	-26.8%	4.3%	10.7µM*	1.1%
CC(C)(C)n1ncc2c(=O)n(Cc3cccc(C(F)(F)F)c3)cnc21	·	·	·	-9.2%	·
COC[C@@H](O)[C@@H](OC)[C@H](OC)[C@H](Cc1c(OC)cc(OC)cc1OC)OC	·	5.2%	·	·	0.2%
COc1ccccc1C(=O)Nc1ccc(C(=O)c2ccccc2)cc1	-5.4%	-4.6%	?	13.5µM*	-0.8%
COCCn1c(CNC(=O)c2cc(OC)c(OC)c(OC)c2)nc2cccnc21	·	·	·	1.5%	·
COc1cc2c(cc1OC)C1C(=O)c3c(O)cc4c(c3OC1CO2)C=CC(C)(C)O4 (configuration not stated)	·	-81.3%	·	·	-4.5%
CCc1ccc2oc(-c3cccc(NC(=O)c4ccc(-c5cccc([N+](=O)[O-])c5)o4)c3)nc2c1	·	?	·	2.69µM*	·
O=C(NNC(=O)c1ccc(F)cc1F)c1ccc2c(c1)OCO2	24.2%	?	3.16µM*	?	-3.8%
COc1cccc(NC(=O)CCN2CCN(CCO)CC2)c1	·	2.4%	·	3.1%	·
Nc1cc2sc(-c3ccc(C(=O)O)cc3)nc2cc1Cl	0.794µM*	1.41µM*	0.562µM*	0.675µM*	?
Cc1cc(C)c(Cn2c(C)c(CNCc3ccccc3C)c(C(=O)O)c2C)c(C)c1	·	8.9%	·	1.2%	·
CC1CCc2sc(C(=O)Nc3ccc(C(N)=O)cc3)cc2C1 (configuration not stated)	?	·	25.0%	2.39µM*	·
C=C(C)C1CC=C(C)C(OC(C)=O)C1 (configuration not stated)	·	-2.5%	·	·	·
COc1ccc(C2C(=O)c3ccccc3C2=O)cc1	?	3.98µM*!	?	5.36µM*	?
SMILES	NPC1 promoter act	SMN2 splice enh	Rab9 promoter act	FLuc modulator	Luc counter
Cc1cc(C)c(S(=O)(=O)/N=C2/C=C(SCC(=O)O)C(=O)c3ccccc32)cc1C	3.7%	-79.4%	-1.2%	21.3µM*	-6.3%
CSc1cccc(NC(=O)Cn2ncn3c(cc4ccccc43)c2=O)c1	·	5.3%	·	-13.7%	·
CC(C)(C)c1ccc(C(=O)/C(C#N)=C/c2cccs2)cc1	0.1%	·	4.9%	1.2µM*	·
COc1ccc(OC)c(NC(=O)CCn2cccn2)c1	·	·	·	4.6%	·
O=C(CCS(=O)(=O)c1ccccc1)Nc1nc2cc3c(cc2s1)OCCO3	18.0%	·	18.8%	7.57µM*	·
O=C(O)c1cccnc1Nc1ccc(Cl)cc1	21.6%	10µM*	?	16.9µM*	1.3%
C=Cn1c(C(=O)O)ccc1-c1ccc(CC)cc1	6.7%	·	0.0%	21.3µM*	·
CC(=O)N1CCCN(Cc2cn(-c3cccc(C)c3)nc2-c2cccc(F)c2)CC1	-3.8%	·	0.5%	16.9µM*	·
Cc1ccc(CNC(=O)CC2Oc3ccccc3NC2=O)cc1 (configuration not stated)	·	-1.1%	·	-1.3%	·
Cc1c(CCNC(=O)Cc2ccccc2)sc2nc(-c3ccc(F)cc3)nn12	·	·	·	-14.2%	·
COc1cccc2c1[C@H](CO)N1[C@H](C#N)[C@@H]3C[C@H](C(=O)O)[C@@H]([C@@H]1C2)N3C	·	-66.4%[9.22 µM]	·	·	-2.4%[7.66 µM]
Cc1ccc(CC2CC(=O)N(c3nc4ccccc4s3)C2=O)cc1 (configuration not stated)	-0.7%	·	-9.0%	26.9µM*	0.5%
O=S(=O)(Nc1ccc(-c2ccc(N3CCCC3)nn2)cc1)c1ccc(Cl)cc1	·	·	·	-6.2%	·
